Results taken from PubChem BioAssay (Tox21).
Results filed as inconclusive are left out. Entries that show only a call come without a potency. Active and inactive are the calls of the source. The call rests on the fitted dose curve; in most records, active means well fitted inhibition curve with a large enough effect in the repeat runs; inconclusive means weak or mixed curves; inactive means no such curve, though single readings can be large or run the other way.

What follows are compounds tested against Cytochrome P450 1A2 (Homo sapiens) (UniProt P05177) (assay: Cytochrome P450 Family 1 Subfamily A Member 2 (CYP1A2) small molecule antagonists: luciferase reporter qHTS assay (AID 1671199; further: nearly all actives have a fitted effect of over 50% in size)). Settings: P450-Glo CYP1A2 enzyme, luciferin luminescence, 1 h; series mostly up to 115 µM.
Sequence of Cytochrome P450 1A2 (Homo sapiens) (P05177 whole entry, looked up): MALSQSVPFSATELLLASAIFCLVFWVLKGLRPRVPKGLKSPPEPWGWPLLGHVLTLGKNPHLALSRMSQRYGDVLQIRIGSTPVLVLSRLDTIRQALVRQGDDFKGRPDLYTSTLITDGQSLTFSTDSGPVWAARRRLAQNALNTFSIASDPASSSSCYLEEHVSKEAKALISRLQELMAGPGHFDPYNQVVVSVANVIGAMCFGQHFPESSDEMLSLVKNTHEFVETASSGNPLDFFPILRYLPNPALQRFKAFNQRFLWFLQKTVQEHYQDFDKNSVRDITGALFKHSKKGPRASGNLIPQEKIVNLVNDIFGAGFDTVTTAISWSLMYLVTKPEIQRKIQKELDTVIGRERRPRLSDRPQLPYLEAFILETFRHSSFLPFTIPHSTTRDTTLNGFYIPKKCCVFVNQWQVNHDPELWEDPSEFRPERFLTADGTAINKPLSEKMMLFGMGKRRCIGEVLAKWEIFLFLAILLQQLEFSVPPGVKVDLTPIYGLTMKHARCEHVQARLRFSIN
Source text: National Center for Advancing Translational Sciences [NCATS]
U.S. Environmental Protection Agency [EPA]
National Institutes of Environmental Health Sciences [NIEHS]
National Toxicology Program [NTP]
U.S. Food and Drug Administration [FDA]
Cytochrome P450 (CYP) enzymes are membrane-bound hemeproteins that play a key role in metabolism of drugs and xenobiotics. Evaluation of the effect of chemicals on CYP isozymes is useful to minimize the adverse drug reactions and toxicities in drug development process. Tox21 chemicals were tested for their effect on CYP enzyme activities by using P450-Glo (TM) screening systems (Promega Corporation, Madison, WI). These systems provide a luminescent method containing proluciferin substrates and are converted to luciferin products by CYP isozymes. The luciferin products formed are detected with a luciferin detection reagent, and the amount of light produced is proportional to CYP activity. P450-Glo (TM) CYP1A2 screening system (Catalog. No. V9770) was used to detect the compounds that interfere in CYP1A2 activity. The positive control compound used for CYP1A2 assay is furafylline (Sigma-Aldrich, St. Louis, MO).
Tox21 Assay Protocol Summary:
Two ul of enzyme-substrate mix was dispensed into medium binding white/solid 1536-well plates (Greiner Bio-One North America Inc., Monroe, NC) using a BioRaptr Flying Reagent Dispenser (FRD, Beckman Coulter, Brea, CA). Compounds dissolved in DMSO and positive control (furafyllline) were transferred to the assay plates at 23 nl using a Pintool station (Wako, San Diego, CA). The assay plates were incubated at room temperature for 10 min. Then 2 ul of NADPH regeneration solution was added to each well of the assay plates using an FRD and incubated at room temperature for 1 h. The reaction was stopped by adding 4 ul of detection reagent using an FRD and after 20 min incubation at room temperature the luminescence signal was measured using a ViewLux plate reader (Perkin Elmer, Shelton, CT). Data were expressed as relative luminescence units.
Potency means the concentration at half of the fitted maximal effect.

SMILES | Potency | activity change, negative = inhibition
Cc1c[nH]c2ccccc12 | 14.4 µM (active) | 
CCCCCCC(CO)CCCC (stereo not given) | inactive | 
CC[C@H]1OC(=O)[C@H](C)[C@@H](O[C@H]2C[C@@](C)(OC)[C@@H](O)[C@H](C)O2)[C@H](C)[C@@H](O[C@@H]2O[C@H](C)C[C@H](N(C)C)[C@H]2O)[C@](C)(O)C[C@@H](C)CN(C)[C@H](C)[C@@H](O)[C@]1(C)O | inactive | 
C1CCCCC1 | inactive | 
CC(C)C(=O)OCCOc1ccccc1 | 31.7 µM (active) | 
CC(=O)OCC(=O)[C@@]1(OC(C)=O)[C@@H](C)C[C@H]2[C@@H]3C[C@H](F)C4=CC(=O)C=C[C@]4(C)[C@@]3(F)[C@@H](O)C[C@@]21C | inactive | 
CC(C)c1ccc(C#N)cc1 | inactive | 
CCOC(=O)c1ccc(NC(=O)CN2CCCCC2)cc1 | 32.3 µM (active) | 
CCCc1nc2c(C)cc(-c3nc4ccccc4n3C)cc2n1Cc1ccc(-c2ccccc2C(=O)O)cc1 | inactive | 
CCCOC(=O)c1c(Cl)c(Cl)c(Cl)c(Cl)c1C(=O)OCCC | 2.24 µM (active) | 
O=C(O)c1cccc(Oc2ccccc2)c1 | inactive | 
CNc1c2c(nn1C)CCCC2 | inactive | 
CO[C@@H]1[C@@H](OC)[C@H](C)[C@@](O)(CC(=O)O)O[C@H]1[C@H](C)[C@H]1O[C@@]2(CC[C@@](C)([C@H]3CC[C@@](C)([C@@H]4O[C@@H]([C@H]5O[C@](C)(O)[C@H](C)C[C@@H]5C)C[C@@H]4OC4C[C@H](OC)[C@@H](OC)[C@H](C)O4)O3)O2)C[C@H](O)[C@H]1C (stereo not given in full) | inactive | 
CC(C)CC(O)CC(C)C | inactive | 
COc1cc(S(=O)(=O)Nc2ccccc2)c(OC)cc1N | 39.9 µM (active) | 
CC1CCC(C(C)CS)CC1S (stereo not given) | inactive | 
O=C1OC[C@H](Cc2cccc(O)c2)[C@H]1Cc1cccc(O)c1 | 10.7 µM (active) | 
CCN(CC)CC(=O)Nc1c(C)cccc1C(=O)OC | inactive | 
CC(=O)NCCO | inactive | 
[Cl][Nd]([Cl])[Cl] | inactive | 

SMILES | Potency | activity change, negative = inhibition
Cc1ccc(S(=O)(=O)NC(=O)NC2CCCCC2)cc1 | inactive | 
CCCCCCCC(=O)OCCCCCC | inactive | 
CCCCCCCC(=O)Oc1c(Br)cc(C#N)cc1Br | 12.6 µM (active) | 
CC(C)COC(=O)COc1cc(Cl)c(Cl)cc1Cl | 31.6 µM (active) | 
CCC(C)(C)C(=O)O | inactive | 
CC1=CC[C@@H]2C[C@H]1C2(C)C |  | -16.3% [at 23.6 µM] (inactive)
CC(C)N=C=NC(C)C | inactive | 
C=CCOC(=O)COCCC(C)C | inactive | 
Nc1ccn([C@H]2CS[C@@H](CO)O2)c(=O)n1 | inactive | 
COc1ccc(-c2cc(=S)ss2)cc1 | 0.911 µM (active) | 
NC(=O)CCCCC(N)=O | inactive | 
Cc1ccc(Nc2c(F)cccc2Cl)c(CC(=O)O)c1 | 12.3 µM (active) | 
CCN(CC)CCOc1ccccc1C(=O)CCc1ccccc1 | 7.76 µM (active) | 
CN1CCCN(C(c2ccccc2)c2ccc(Cl)cc2)CC1 (stereo not given) | inactive | 
CC(C)N(C)C | inactive | 
Oc1cccc2[nH]ccc12 | inactive | 
CCCCCCC(O)CCCCCCCCCCC(=O)OC (stereo not given) | inactive | 
c1ccc(CNc2ncnc3c2ncn3C2CCCCO2)cc1 (stereo not given) | 28.3 µM (active) | 
Cc1ccc2c(c1)CCCN2 | 3.17 µM (active) | 
CCN(CC)C(=O)/C(C#N)=C/c1cc(O)c(O)c([N+](=O)[O-])c1 | inactive | 
